From PubChem BioAssay come the findings set out here.

Records with an inconclusive call do not appear. Calls of active or inactive are those of the source.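 The calls were made as follows: active = cell viability at or below a set limit in both duplicate runs, the limit being the all-compound median minus 4 SD (cut at about 23% in these data, passing the limit was not always enough); inconclusive = no clear call, values can overlap the other calls; inactive = the rest.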

The experiment is described as follows: growth suppression of beta-catenin knockout HCT116, pilot screen, human colon tumor cells (AID 823).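 Also: 0% = wells killed by 20 µM Hyamine and 100% = untreated DMSO cell wells.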 The settings on record: CellTiter-Glo, 60 h, at 10 µM, hits give low values.
For `O=C(Cn1cc2c(n1)CCCCC2)N1CCc2ccccc21`, the viability is 66.4% (inactive). Regarding `CC(C)c1nccn1S(=O)(=O)c1cc(Cl)ccc1Cl`, the viability was 103% (inactive). For the compound `CC(=O)Nc1cccc(NC(=O)CSc2nn3c(=O)c(C)nnc3s2)c1`, the viability was 110% (inactive). With `CCOc1ccc2nc(Nc3nc4c(c(=O)[nH]3)CCC4)nc(C)c2c1`, the viability was 93.8% (inactive). As to `C(=N\c1c(-c2ccccc2)nc2n1CCS2)/c1ccccc1`, the viability is 84.8% (inactive). Under `CCN(CC)S(=O)(=O)c1ccc2oc(C(=O)N3CCOCC3)c(C)c2c1` stands 93.7% (inactive). In the case of `CCOC(=O)C1CCN(Cc2ccc(OC)c(C)c2OC)CC1`, the viability was 78.3% (inactive). For the compound `Cc1cc(N)n2nc(-c3ccccc3)cc2n1`, the viability was 65.1% (inactive). `Cc1nnc(SCC(=O)Nc2sc3c(c2C#N)CCCC3)[nH]c1=O`: the viability was 103% (inactive). Consider `Cc1cc(NC(=O)COc2cccc(C)c2C)no1`, for which the viability was 102% (inactive). Under `Cc1cc(C)c(NC(=O)CSc2nc3c(c(=O)n2C)SC(C)C3)c(C)c1` (configuration not stated) stands 85.7% (inactive); under `CC(=O)c1ccc(OCC(O)CN2CCN(CCO)CC2)cc1` (configuration not stated), 99% (inactive). For `CCn1cc(C(=O)NCC2CCCO2)c(=O)c2cc(S(=O)(=O)N(C)C)ccc21` (configuration not stated), the viability is 101% (inactive). For `C=CCSc1nc(N)c2c(C)c(C)sc2n1`, the viability was 95.3% (inactive). For `CC1CCCN(C(=O)c2cc3c(-c4ccc(Cl)cc4)nn(C)c3s2)C1` (configuration not stated), the viability is 91.4% (inactive). On to `COc1cccc2cc(C(=O)OC3CCN(C)CC3)c(=O)oc12`, for which the viability was 104% (inactive). Turning to `COC(=O)c1cn(C(=O)c2ccc(Br)o2)c2ccccc12`, the viability is 98.2% (inactive).
